Screen size: about 310,000 compounds; about 2,600 (0.84%) were called active. The sample holds actives, similar compounds and a random draw of the others, so the mix is not that of the screen.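 How the source made its calls: active means B-score over 3 SD under the library average, and starting fluorescence ratio not unusually high; inactive means the rest.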
Target: High affinity choline transporter 1 (Homo sapiens) (UniProt Q9GZV3)
Test: inhibits the human high affinity choline transporter (AID 488975);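 on B-score: choline stimulus applied at its EC90 after an EC20 pre-addition; B-score computed on integrated fluorescence ratio after choline addition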
Conditions: CHT-expressing cells, membrane potential dye, choline response, at 10 µM; active compounds read low

Chain of High affinity choline transporter 1 (Homo sapiens) (Q9GZV3 whole entry, looked up): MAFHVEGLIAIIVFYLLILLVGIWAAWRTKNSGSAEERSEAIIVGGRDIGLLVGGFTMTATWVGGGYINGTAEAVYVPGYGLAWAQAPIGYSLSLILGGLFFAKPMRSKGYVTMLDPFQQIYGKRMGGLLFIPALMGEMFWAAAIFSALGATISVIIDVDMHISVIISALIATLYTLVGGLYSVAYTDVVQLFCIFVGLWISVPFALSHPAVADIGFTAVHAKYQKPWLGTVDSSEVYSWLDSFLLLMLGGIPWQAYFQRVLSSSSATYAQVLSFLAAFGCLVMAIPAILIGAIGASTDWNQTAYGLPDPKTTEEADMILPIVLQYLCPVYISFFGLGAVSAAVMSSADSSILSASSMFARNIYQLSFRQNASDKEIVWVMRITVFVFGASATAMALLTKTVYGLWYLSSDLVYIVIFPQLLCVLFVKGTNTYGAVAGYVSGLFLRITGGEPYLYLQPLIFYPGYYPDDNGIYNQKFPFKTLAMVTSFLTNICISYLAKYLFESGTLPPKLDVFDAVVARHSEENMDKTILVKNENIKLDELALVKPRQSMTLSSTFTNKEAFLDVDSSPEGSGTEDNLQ

SMILES	B-score
N#Cc1ccc(C(=O)Nc2cccc3cccnc23)c(F)c1	-5.02 (active)
O=C1/C(=C/c2ccc(F)cc2)SC(=S)N1NS(=O)(=O)c1ccccc1	-6.62 (active)
Cc1ccc(SC(CC(=O)c2ccc(C(C)(C)C)cc2)C(=O)O)cc1 (centres undefined)	-8.41 (active)
CCC(C)NC(=O)Cn1nc(C(F)(F)F)c2c1CCC2 (centres undefined)	inactive
Cc1cc(NS(=O)(=O)c2ccc(NC(=O)C(C)Oc3cccc(C)c3C)cc2)nc(C)n1 (centres undefined)	-9.11 (active)
O=C1Nc2ccccc2C12Nc1ccccc1S2 (centres undefined)	inactive
Cc1cc(OC(C)C(=O)Nc2ccc(S(=O)(=O)Nc3onc(C)c3C)cc2)cc(C)c1Cl (centres undefined)	-4.96 (active)
N=c1oc2ccccc2cc1C(=O)NCc1ccccc1	inactive
O=[N+]([O-])c1ncc(Br)cc1Nc1ccccc1	inactive
COc1ccc(Cn2c(=O)sc3ccccc32)cc1OC	-5.56 (active)
COc1ccccc1C(CNC(=O)c1cccc(NS(=O)(=O)c2ccc(Br)cc2)c1)N(C)C (centres undefined)	inactive
CC(=O)c1ccc(NC(=O)C2CCCN2S(=O)(=O)c2cccs2)cc1 (centres undefined)	inactive
Cc1ccc(NC(=O)CN2CCc3ccccc3C2)cc1C	inactive
CCN(CC)c1ccc(/C=N/NC(=O)c2cnccn2)c(O)c1	-5.95 (active)
COc1ccc2c(c1)OC(O)(C(F)(F)C(F)F)CC2=O (centres undefined)	-5.18 (active)
Cc1ccc(S(=O)(=O)NCCC(=O)OCC(=O)N(C)c2ccccc2)cc1	inactive
Cc1ccc(S(=O)(=O)CC(=O)Nc2c(C)n(C)n(-c3ccccc3)c2=O)cc1	inactive
COc1ccc(C(CNC(=O)c2cccc(S(=O)(=O)Nc3ccccc3Cl)c2)N2CCOCC2)cc1 (centres undefined)	inactive
O=C(NCCCc1ccccc1)C(=O)NCC1OCCN1S(=O)(=O)c1ccccc1 (centres undefined)	inactive
CC(C(=O)NC1CCS(=O)(=O)C1)N1C(=O)/C(=C/c2ccc(Cl)cc2)SC1=S (centres undefined)	-8.07 (active)
O=C(C1CCN(S(=O)(=O)c2ccc(Br)s2)CC1)N1CCN(C2CCCCC2)CC1	inactive
CCN(C(=O)CSc1ncn[nH]1)c1cccc2ccccc12	inactive
CN(C)c1ccc(Nc2c3c4c(cccc4n(C)c2=O)C(=O)c2ccccc2-3)cc1	-9.73 (active)
Cc1oc2cc(Br)c(O)c(Br)c2c1C(=O)c1ccccc1	inactive
COc1ccc(C(=O)NC(Cc2ccc(OC(=O)c3ccc(OC)cc3)cc2)C(=O)O)cc1 (centres undefined)	-5.4 (active)

SMILES	B-score
Cc1c(Cl)cccc1NC(=O)Nc1ccc(C(=O)N2CCCC2)cc1	inactive
CCCCn1c(N)c(N(CC(C)C)C(=O)c2ccc(Br)o2)c(=O)[nH]c1=O	inactive
CCC1(c2ccccc2)NC(=O)N(CC(=O)Nc2ccccc2C(=O)NC2CCCC2)C1=O (centres undefined)	inactive
COC(=O)C1=C(C)N(C)C(C)=C(C(=O)OC)C1c1cccc(Br)c1	inactive
COc1ccc(-c2nn(-c3ccccc3)cc2/C=C\C(=O)N2CCOCC2)cc1[N+](=O)[O-]	inactive
CCN1C(=O)[C@@H]2[C@@H](c3ccc(-c4ccccc4)cc3)N3CCCC[C@@]3(C(=O)OC)[C@@H]2C1=O	inactive
CN(C)Cc1c(C(=O)N/N=C/c2ccccc2OCc2ccc(F)cc2)nnn1-c1nonc1N	inactive
COc1cccc(CNC(=O)C(=O)NCCC2CCCCN2S(=O)(=O)c2ccc(C)cc2)c1 (centres undefined)	inactive
CC(C)(C)C(=O)/C(C#N)=C/c1ccc(O)cc1	-5.45 (active)
Cc1ccc(Cn2ccc(NC(=O)c3cc(C(C)C)on3)n2)cc1	inactive
CNC(=O)NC(=O)C(C)N1CCN(C/C=C/c2ccccc2)CC1 (centres undefined)	-6.91 (active)
COc1ccc(N(C)S(=O)(=O)c2ccc3c(c2)CC(C)N3C(=O)C2CC2)c(OC)c1 (centres undefined)	inactive
O=C(O)c1ccc(/C=C2\SC(=S)N(NC(=O)c3ccc(Br)cc3)C2=O)cc1	-5.15 (active)
Cc1ccc2nc(NC(=O)CSc3nc(=O)n(CCCN(C)C)c4c3CCC4)sc2c1	inactive
O=C1c2cccc3cccc(c23)C(=O)N1CCCCCc1n[nH]c(=S)o1	-5.24 (active)
Cc1c2cnn(CC(=O)NCCCN3CC(C)CC(C)C3)c(=O)c2c(C)n1Cc1ccc(Cl)cc1 (centres undefined)	inactive
COc1ccc(C(C#N)(CC(=O)O)c2cnccn2)cc1OC (centres undefined)	inactive
O=C(Cc1ccc(S(=O)(=O)N2CCOCC2)s1)N1CCN(c2ccc(C(F)(F)F)cc2[N+](=O)[O-])CC1	inactive
COc1ccc(S(=O)(=O)N2CCCCC2)cc1NC(=O)c1cc([N+](=O)[O-])ccc1N1CCOCC1	inactive
CN1C(C(=O)NCc2ccco2)CC2Cn3c(nc4ccccc43)C21 (centres undefined)	inactive
N#CCN(C(=O)COC(=O)C1CC2CCCC(C1)C2=O)c1ccccc1 (centres undefined)	inactive
CCC1CCCCN1CCCNC(=O)Cn1nc(-c2ccccc2)ccc1=O (centres undefined)	inactive
Cc1ccccc1-n1nnc2c(=O)oc3ccccc3c21	-6.25 (active)
CN1CCCN(S(=O)(=O)c2ccc3c(c2)OCCO3)CC1	inactive
CCCn1c(C)cc(-c2csc(NC(=O)CCc3nc4ccccc4c(=O)[nH]3)n2)c1C	inactive

SMILES	B-score
CCC(C)c1ccc(O)c(/C=N/O)c1 (centres undefined)	inactive
CC(C)CC(=O)Nc1nnc(S(=O)(=O)N(C)c2ccc(Cl)cc2)s1	inactive
Nc1nnc(SCn2nnc3ccccc3c2=O)s1	inactive
O=S(=O)(c1ccccc1)N1CCC(c2ccccc2)CC1	inactive
CN(CC(=O)Nc1cccc(F)c1)C(=O)C1=COCCO1	inactive
O=C(/C=C/c1ccc(F)cc1)Nc1cccc(S(=O)(=O)Nc2cccc(C(F)(F)F)c2)c1	inactive
O=C(c1ccc(F)c(S(=O)(=O)N2CCOCC2)c1)N(CCc1ccccc1)Cc1ccccc1	inactive
O=C(NCCCn1ccnc1)C(=O)c1cn(CC(=O)N2CCCCCC2)c2ccccc12	-6.23 (active)
O=c1c2ccccc2nnn1CSc1nc2sc3c(c2c(=O)n1CC1CCCO1)CCC3 (centres undefined)	-11.3 (active)
COCC(=O)Nc1c(C(=O)N2CCCC2)oc2ccccc12	inactive
CCc1ccc(OC(C)C(=O)Nc2ccc(S(=O)(=O)Nc3cc(C)on3)cc2)cc1 (centres undefined)	inactive
O=C(Nc1ccc2ccccc2c1)/C(=C/c1cccc(Br)c1)NC(=O)c1ccco1	inactive
CSc1nnc(NC(=O)c2nc(S(=O)(=O)Cc3ccc(C)cc3)ncc2Cl)s1	inactive
CCOC(=O)[C@H]1[C@H]2COc3ccc(Cl)cc3[C@@H]2N2C(=O)c3cc(C)ccc3NC(=O)[C@@]12C	inactive
COc1ccc(N2CCN(S(=O)(=O)c3cc4c5c(c3)C(C)C(=O)N5CCC4)CC2)cc1 (centres undefined)	inactive
CCN1CCN(c2ccc(S(=O)(=O)N3CCCCC3)cc2NC(=O)c2cccc(NC(C)=O)c2)CC1	inactive
Cc1cccc(-n2ncc(Cl)c(Cl)c2=O)c1	-6.46 (active)
Cc1ccc(S(=O)(=O)N2[C@@H](c3cccc(Cl)c3)C(C(=O)O)=CC[C@H]2c2ccc(Cl)c(Cl)c2)cc1	inactive
COc1ccc(N2C(=O)C(CC(=O)Nc3ccc(F)cc3)N(CCc3cccs3)C2=O)cc1 (centres undefined)	inactive
Cc1cc(C)c(S(=O)(=O)NCC(c2ccc3c(c2)OCO3)N2CCOCC2)c(C)c1 (centres undefined)	inactive
Cc1cc(C)n(-c2nc(SCC(=O)N3CCCC3)c3c4c(sc3n2)CCCC4)n1	inactive
O=C(NCCC1CCCCN1S(=O)(=O)c1ccc(Cl)cc1)C(=O)NCc1ccco1 (centres undefined)	inactive
O=C(Nc1ccc2nc3n(c(=O)c2c1)CCCC3)c1ccc(Cl)nc1	inactive
CCN(CC)CCC(c1cc(OC)c(OC)c(OC)c1)c1c(OC)cc(OC)c2c(-c3ccccc3)cc(=O)oc12 (centres undefined)	inactive
Cc1ccc(C)c(OCCC(=O)Nc2cccc(S(=O)(=O)N3CCCC3)c2)c1	inactive

SMILES	B-score
Brc1cnc2ccccc2c1N1CCCCC1	inactive
COc1ccc(S(=O)(=O)N2CCCCCC2)cc1C(=O)N(C)Cc1cccc(OC)c1OC	inactive
N#CCCN(CCC#N)c1nnc(-c2ccccc2)s1	inactive
COc1ccc(NC(=O)CN(C)C(=O)c2cc(-c3ccc(C)o3)nc3ccccc23)cc1	inactive
COc1ccc(S(=O)(=O)NCc2cccnc2)cc1NC(=O)c1ccc(C)cc1	inactive
COCCNC(=O)c1ccc(Cn2c(SCC(=O)NCC3CCCO3)nc3ccc(Br)cc3c2=O)cc1 (centres undefined)	inactive
O=C(CCNC(=O)c1ccc(Br)cc1)NCCCc1ccccc1	inactive
Cc1c(Cl)c([N+](=O)[O-])nn1CC(=O)NCC1CCCO1 (centres undefined)	inactive
Cc1ccc(C(=O)NNC(=O)C(C)Oc2ccc3ccccc3c2)o1 (centres undefined)	inactive
O=C(CSC1=NS(=O)(=O)c2cc(F)ccc2N1)Nc1ccccc1F	inactive
O=C(c1ccc(F)cc1)N1CCC(C(=O)N2CCN(S(=O)(=O)c3ccccc3Br)CC2)CC1	inactive
CC1CCN(CCCNC(=O)CN2C(=O)CSc3ccc(S(=O)(=O)N4CCCCC4)cc32)CC1	-5.37 (active)
COc1ccccc1C(=O)NNC(=O)CCN1C(=O)/C(=C\c2ccccc2)SC1=S	inactive
CN(C)c1ccc(C2N(C)C(=O)c3ccccc3N2C)cc1 (centres undefined)	inactive
COc1ccc(OCCCC(=O)Oc2ccc(OC)cc2)cc1	inactive
OCCCNc1nccc(-c2cc(Nc3cccc(Cl)c3)ncn2)n1	inactive
O=S(=O)(Cc1cc(Cl)nc(-c2cccnc2)n1)c1ccccc1	-6.86 (active)
Cc1cccc(NC(=O)c2nc(S(=O)(=O)Cc3ccccc3)ncc2Cl)c1	inactive
CC(C)(C)S(=O)(=O)c1ccccc1-c1noc(-c2ccccc2)c1C(N)=O	inactive
Cc1n[nH]c(=O)c2c(NC(=O)CSc3ccccc3F)oc(C)c12	inactive
CC(C)CCn1c(CN(C)Cc2ccccc2)nc2c1c(=O)n(C)c(=O)n2C	-5.25 (active)
O=C(NCc1ccccn1)Nc1ccc(F)cc1	inactive
CCN(CC)CCn1c2c(c(SCC(=O)Nc3ccc(C(C)C)cc3)nc1=O)CCC2	inactive
CN(Cc1ccccc1F)C(=O)C(Cc1ccccc1)NC(=O)c1ccccc1 (centres undefined)	inactive
